PubChem BioAssay
The source made the active and inactive calls.

How the values were obtained:
[1] = small molecules captured by biotinylated probe aFSTL3 – biochemical, small-molecule microarray, fluorescence 635/667, stem cell growth factor project, primary screen (AID 1064); settings: higher = more signal;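 note: measures binding of the biotinylated anti-FSTL3 antibody to printed compounds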
[2] = binders from COS7 lysate, DM2A8 probe, primary screen, torsin A project, cell lysate, small-molecule microarray, fluorescence 635/667 (AID 1065); settings: higher = more signal, COS7 lysate expressing mutant human TOR1A
[3] = small molecules captured by biotinylated probe aFGF2 – biochemical, small-molecule microarray, fluorescence 635/667, stem cell growth factor project, primary screen (AID 1067); settings: higher = more signal;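 note: measures binding of biotinylated aFGF2 protein to printed compounds on slides; z-score merges feature fluorescence and signal-to-noise across triplicate slides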
[4] = small molecules captured by biotinylated probe aFGF10 – biochemical, small-molecule microarray, fluorescence 635/667, stem cell growth factor project, primary screen (AID 1071); settings: higher = more signal;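 note: score merges 667 nm spot intensity and signal to noise from triplicate slides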
[5] = target: Neurogenic locus notch homolog protein 2 (Homo sapiens) (UniProt Q04721); test: small molecules binding Notch2 protein – biochemical, small-molecule microarray, 635 nm fluorescence, stem cell growth factors, primary screen (AID 1073); settings: higher = more signal
Sequence of Neurogenic locus notch homolog protein 2 (Homo sapiens) (Q04721 whole entry, looked up, canonical isoform): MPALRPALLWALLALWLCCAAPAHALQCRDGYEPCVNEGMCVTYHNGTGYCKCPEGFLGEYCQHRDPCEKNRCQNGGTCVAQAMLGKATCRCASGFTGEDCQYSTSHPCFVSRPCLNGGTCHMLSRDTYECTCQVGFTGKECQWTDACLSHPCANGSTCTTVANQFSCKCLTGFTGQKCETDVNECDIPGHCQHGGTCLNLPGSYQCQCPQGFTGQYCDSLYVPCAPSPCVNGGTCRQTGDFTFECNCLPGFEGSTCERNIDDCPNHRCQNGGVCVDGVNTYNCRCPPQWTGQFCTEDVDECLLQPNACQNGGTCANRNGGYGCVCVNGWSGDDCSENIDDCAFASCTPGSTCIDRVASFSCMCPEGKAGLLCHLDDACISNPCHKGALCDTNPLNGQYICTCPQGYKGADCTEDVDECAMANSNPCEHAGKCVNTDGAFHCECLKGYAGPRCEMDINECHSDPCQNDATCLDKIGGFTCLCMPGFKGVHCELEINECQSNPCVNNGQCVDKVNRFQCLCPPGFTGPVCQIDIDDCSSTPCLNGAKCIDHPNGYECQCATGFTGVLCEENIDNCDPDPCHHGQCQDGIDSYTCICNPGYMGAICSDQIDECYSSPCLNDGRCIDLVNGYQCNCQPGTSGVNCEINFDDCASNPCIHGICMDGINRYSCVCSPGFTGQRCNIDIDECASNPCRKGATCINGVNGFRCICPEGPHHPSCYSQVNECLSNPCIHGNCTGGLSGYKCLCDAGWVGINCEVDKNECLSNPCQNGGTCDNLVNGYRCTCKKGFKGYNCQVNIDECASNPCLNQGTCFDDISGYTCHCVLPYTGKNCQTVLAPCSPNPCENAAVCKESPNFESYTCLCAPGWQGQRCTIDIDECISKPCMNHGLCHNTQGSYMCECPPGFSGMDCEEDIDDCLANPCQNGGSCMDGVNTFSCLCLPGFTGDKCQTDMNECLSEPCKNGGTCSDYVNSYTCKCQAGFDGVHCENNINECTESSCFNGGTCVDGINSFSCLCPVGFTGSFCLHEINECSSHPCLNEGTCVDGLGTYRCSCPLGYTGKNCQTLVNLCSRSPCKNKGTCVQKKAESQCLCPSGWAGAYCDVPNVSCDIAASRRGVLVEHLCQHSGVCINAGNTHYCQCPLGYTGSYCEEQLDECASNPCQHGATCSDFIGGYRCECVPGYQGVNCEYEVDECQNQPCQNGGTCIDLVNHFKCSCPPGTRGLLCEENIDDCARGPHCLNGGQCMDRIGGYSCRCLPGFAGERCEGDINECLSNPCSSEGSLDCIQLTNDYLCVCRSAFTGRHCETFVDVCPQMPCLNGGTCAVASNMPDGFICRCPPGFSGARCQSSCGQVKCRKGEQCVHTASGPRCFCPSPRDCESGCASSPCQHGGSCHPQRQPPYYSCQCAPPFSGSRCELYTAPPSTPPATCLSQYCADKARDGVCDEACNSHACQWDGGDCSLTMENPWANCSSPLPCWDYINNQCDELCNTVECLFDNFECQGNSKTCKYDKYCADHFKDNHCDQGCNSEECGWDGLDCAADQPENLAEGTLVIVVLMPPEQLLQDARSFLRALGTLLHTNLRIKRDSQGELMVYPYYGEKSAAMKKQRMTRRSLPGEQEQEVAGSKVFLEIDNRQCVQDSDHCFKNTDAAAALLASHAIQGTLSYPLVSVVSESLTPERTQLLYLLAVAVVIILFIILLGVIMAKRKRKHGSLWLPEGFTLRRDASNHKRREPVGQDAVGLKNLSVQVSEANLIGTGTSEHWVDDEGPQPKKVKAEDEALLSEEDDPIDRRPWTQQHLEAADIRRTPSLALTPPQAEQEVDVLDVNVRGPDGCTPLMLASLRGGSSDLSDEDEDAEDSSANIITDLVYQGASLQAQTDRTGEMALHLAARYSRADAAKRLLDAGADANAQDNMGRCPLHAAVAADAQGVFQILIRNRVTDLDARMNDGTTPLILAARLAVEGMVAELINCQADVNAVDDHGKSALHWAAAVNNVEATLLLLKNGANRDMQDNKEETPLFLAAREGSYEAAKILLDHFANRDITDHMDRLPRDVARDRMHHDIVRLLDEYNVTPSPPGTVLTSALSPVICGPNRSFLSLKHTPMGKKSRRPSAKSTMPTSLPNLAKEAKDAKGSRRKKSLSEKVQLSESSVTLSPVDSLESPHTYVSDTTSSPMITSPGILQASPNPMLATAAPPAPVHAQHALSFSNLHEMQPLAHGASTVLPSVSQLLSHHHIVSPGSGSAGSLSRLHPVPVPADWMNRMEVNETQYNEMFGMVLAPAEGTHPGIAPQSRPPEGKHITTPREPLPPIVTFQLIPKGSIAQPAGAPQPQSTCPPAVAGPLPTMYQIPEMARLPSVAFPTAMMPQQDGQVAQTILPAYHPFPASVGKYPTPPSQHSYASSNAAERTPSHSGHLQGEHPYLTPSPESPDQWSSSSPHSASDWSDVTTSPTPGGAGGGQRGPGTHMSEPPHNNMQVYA

[6] = target: Pro-neuregulin-1, membrane-bound isoform (Homo sapiens) (UniProt Q02297); test: small molecules binding neuregulin-1 protein – biochemical, small-molecule microarray, fluorescence 635/667, psychiatric disease protein project, primary screen (AID 1075); settings: NRG1 binding, 635 nm fluorescence, higher = more signal;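 note: score combines 667 nm spot fluorescence with signal to noise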
Sequence of Pro-neuregulin-1, membrane-bound isoform (Homo sapiens) (Q02297 whole entry, looked up, the tested form may be a part, canonical isoform): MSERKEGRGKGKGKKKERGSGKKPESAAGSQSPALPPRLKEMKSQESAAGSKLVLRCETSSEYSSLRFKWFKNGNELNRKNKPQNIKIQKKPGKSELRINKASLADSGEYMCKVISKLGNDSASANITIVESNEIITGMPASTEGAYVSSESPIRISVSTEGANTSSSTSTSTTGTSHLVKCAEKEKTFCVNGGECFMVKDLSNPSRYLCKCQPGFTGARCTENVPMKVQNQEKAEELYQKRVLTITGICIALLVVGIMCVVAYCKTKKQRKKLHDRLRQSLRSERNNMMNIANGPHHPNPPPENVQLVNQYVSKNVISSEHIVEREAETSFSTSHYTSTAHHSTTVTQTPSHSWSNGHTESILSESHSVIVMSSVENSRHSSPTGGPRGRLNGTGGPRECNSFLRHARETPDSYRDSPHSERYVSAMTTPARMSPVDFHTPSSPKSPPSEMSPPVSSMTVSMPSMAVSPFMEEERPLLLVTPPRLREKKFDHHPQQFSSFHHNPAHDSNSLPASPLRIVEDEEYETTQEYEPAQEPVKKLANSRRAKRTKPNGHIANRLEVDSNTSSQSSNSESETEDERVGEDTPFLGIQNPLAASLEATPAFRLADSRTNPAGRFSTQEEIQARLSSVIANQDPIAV

[7] = test system: Neuregulin-1 EGF-like domain; test: small molecules binding NRG1 EGF domain – biochemical, small-molecule microarray, 635 nm fluorescence, primary screen (AID 1081); settings: higher = more signal;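 note: binding of the protein to compounds printed on small-molecule microarray slides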
[8] = FRG1 expression reporter modulators in myotubes – cell-based, C2C12 myotubes, firefly/Renilla luciferase, luminescence, FRG1 inhibition for FSHD, primary screen (AID 1084); settings: FRG1 promoter luciferase, higher = more signal, called active from +8 up or from −8 down
[9] = small molecules captured by biotinylated probe aFST – biochemical, small-molecule microarray, fluorescence 635/667, stem cell growth factor project, primary screen (AID 1086); settings: higher = more signal;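 note: score merges 667 nm fluorescence with signal-to-noise of each printed compound spot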
[10] = binders of probe aHhip on microarray, primary screen, stem cell growth factor project, biochemical, small-molecule microarray, fluorescence 635/667 (AID 1087); settings: higher = more signal;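 note: score merges spot fluorescence at 667nm with spot signal to noise ratio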

Row | Structure (SMILES) | composite z-score [1] | composite z-score [2] | composite z-score [3] | composite z-score [4] | composite z-score [5] | composite z-score [6] | composite z-score [7] | z-score [8] | composite z-score [9] | composite z-score [10]
1 | CO[C@H]1COC(=O)CC=C[C@H](C)[C@@H](NS(=O)(=O)c2ccc(C)cc2)COC(=O)CC=C[C@@H]1C | -0.599 | 0.871 | -0.134 | 0.339 | 0.381 | -0.425 | -0.377 | -1.15 (inactive) | -0.197 | -0.0994
2 | C=CC[C@@H]1C=C[C@H](ON=Cc2ccc(C(=O)N3[C@H](c4ccc(C)cc4)[C@@H](C)CC[C@H]3C(=O)OC)cc2)[C@@H](CO)O1 | -0.482 | 0.835 | -0.0687 | 0.304 | 0.842 | 0.0373 | 0.586 | 0.274 (inactive) | 0.108 | -0.0994
3 | CC(C)CON=C1C[C@@H](O)[C@@H](O)[C@@H]2[C@@H]3C(=O)N([C@@H](C)c4ccccc4)C(=O)[C@@H]3CC[C@H]12 | -0.572 | -0.0881 | -0.0156 | 0.915 | 1.01 | 0.561 | 1.1 | -0.997 (inactive) | 0.629 | 0.21
4 | CCOC(=O)CCN1C(=O)[C@H]2[C@H]3[C@H](O)[C@H](O)CC(=NOC[C@@H](O)COCc4ccco4)[C@@H]3CC[C@H]2C1=O | 0.545 | 0.457 | 0.0166 | 0.484 | -0.328 | -0.21 | 0.486 | -0.124 (inactive) | 0.356 | -0.134
5 | CCOC(=O)NN=C1C[C@@H](O)[C@@H](O)[C@@H]2[C@@H]3C(=O)N(C(C)(C)C)C(=O)[C@@H]3CC[C@@H]12 | -0.295 | 0.721 | 0.0014 | 0.177 | 0.394 | -0.904 | -1.83 | -0.0445 (inactive) | 0.577 | -0.0994
6 | N#Cc1ccc(NN2C(C(O)c3cc(C(F)(F)F)cc(C(F)(F)F)c3)C=CC3C(=O)N(c4ccccc4)C(=O)C32)cc1 (stereo not given) | 0.0678 | 0.517 | 0.116 | 0.668 | 1.27 | 1.97 | 1.22 | 0.474 (inactive) | 0.785 | 0.357
7 | CCCCCN1CC=CC23O[C@@H]4C=CCOC(=O)[C@@H]4[C@H]2C(=O)N(CCCCCCO)[C@@H]3C1=O (stereo not given in full) | 0.729 | -0.859 | -0.133 | -0.237 | -1.14 | 2.35 | 0.975 | 0.428 (inactive) | -0.823 | -0.429
8 | O=C1O[C@@H](c2ccccc2)[C@@H](c2ccccc2)N2[C@@H](c3ccc(OCCO)cc3)[C@]3(C(=O)Nc4ccc(C#CCCO)cc43)[C@@H](C(=O)N3CCCCCCC3)[C@H]12 | 3.26 | 2.28 | 0.702 | 1.12 | 1.36 | 2.02 | 1.18 | -1.99 (inactive) | 3.04 | 2.53
9 | COC(=O)[C@@]1(Cc2ccc(F)cc2)[C@@H]2C(=CC(=O)[C@H]2CC(=O)C(=O)N(C)C)CN1C(=O)c1ccccc1 | 0.581 | -0.293 | 0.293 | 0.663 | 1.71 | 1.49 | 1.36 | -0.524 (inactive) | 1.45 | 2.1
10 | O=C1[C@H]2[C@H]3[C@H](O)[C@H](O)CC(=NO[C@@H]4O[C@H](CO)[C@@H](O)[C@H](O)[C@H]4O)[C@H]3CC[C@H]2C(=O)N1Cc1ccc2c(c1)OCO2 | 0.606 | 1.53 | -0.104 | -0.103 | -0.475 | 0.266 | 0.592 | -0.0585 (inactive) | 0.319 | -0.132
11 | COc1cccc([C@H]2Oc3ccc(OC)cc3C(=NO[C@H](C)c3cn([C@@H]4COC[C@H]4O)nn3)[C@@H]2O)c1 | -0.183 | 0.044 | -0.0867 | -0.246 | -0.315 | 0.0671 | -0.168 | 0.253 (inactive) | -0.324 | -0.305
12 | CC(=O)OC[C@H]1O[C@H](C#CCCCc2ccccc2)C=C[C@@H]1OC(C)=O | -0.0129 | 0.105 | -0.083 | 0.73 | 0.2 | 0.505 | 0.765 | -0.13 (inactive) | -0.206 | 0.351
13 | CC(C)(C)OC(=O)CC[C@]1(C(=O)NCc2ccccc2)N=C(c2ccc(OCCCO)cc2)O[C@H]1c1ccccc1 | 0.0895 | 0.8 | -0.0036 | 1 | 0.979 | 1.94 | 1.23 | -2.08 (inactive) | 1.04 | -0.0645
14 | CCCNC(=O)OC[C@H]1O[C@H](CCON=C2[C@H]3CCn4c(=O)n(-c5ccccc5)c(=O)n4[C@H]3[C@H](O)[C@@H]3O[C@H]23)C=C[C@@H]1Oc1ccc(OC)cc1 | -0.362 | 0.447 | -0.0885 | 0.406 | 0.774 | -0.248 | 0.0894 | -0.257 (inactive) | 0.214 | -0.0994
15 | O=C1[C@H]2[C@H]3[C@H](O)[C@H](O)CC(=NOC[C@@H](O)COCc4ccco4)[C@H]3CC[C@H]2C(=O)N1C1CCCCC1 | -0.749 | 2.19 | -0.254 | -0.39 | -0.24 | -0.394 | 0.403 | -0.784 (inactive) | 0.101 | -0.156
16 | CO[C@H]1O[C@H](CO)[C@@H](OC(=O)Nc2ccc3c(c2)OCO3)[C@H](OC(=O)Nc2ccccc2-c2ccccc2)[C@@H]1OC(=O)Nc1ccccc1-c1ccccc1 | 0.0442 | -0.029 | -0.0238 | 1.13 | 1.57 | 0.985 | 1.17 | 1.36 (inactive) | 0.626 | 0.151
17 | C[C@H]1CC[C@@H](C(=O)O)N[C@@H]1c1ccc(C#CCN(C)C)cc1 | -0.326 | 0.451 | -0.0943 | 0.185 | 0.608 | 0.115 | 0.0934 | -0.794 (inactive) | 0.629 | -0.119

Row | Structure (SMILES) | composite z-score [1] | composite z-score [2] | composite z-score [3] | composite z-score [4] | composite z-score [5] | composite z-score [6] | composite z-score [7] | z-score [8] | composite z-score [9] | composite z-score [10]
18 | CCOC(=O)C[C@H]1[C@H](OC(=O)c2ccc(C(=O)c3ccccc3)cc2)[C@@H](NC(=O)c2ccc(-c3ccccc3)cc2)c2cc(OCCCO)ccc2N1C(=O)c1ccc2ccccc2n1 | -0.378 | 0.292 | -0.0685 | 0.773 | 0.643 | 0.5 | 0.927 | 0.0728 (inactive) | 0.465 | -0.193
19 | C=C(CCCC)C(=O)CC[C@@H](OC(C)=O)c1cccc(OCCO)c1 | -0.168 | -0.371 | -0.152 | -0.565 | -0.46 | 0.25 | 1.36 | -3.56 (inactive) | -0.507 | -0.0994
20 | CO[C@@H]1COC(=O)CC=C[C@@H](C)[C@@H]2C=C[C@H](O)[C@@H](COC(=O)CCC[C@H]1C)O2 | -0.29 | 1.11 | -0.146 | -0.14 | -0.117 | -0.582 | -0.167 | -0.414 (inactive) | 0.246 | -0.261
21 | CO[C@@H]1COC(=O)CC=C[C@@H](C)[C@@H]2C=C[C@H](O)[C@@H](COC(=O)[C@H](C)NC(=O)CC=C[C@H]1C)O2 | -0.556 | 0.977 | -0.15 | 0.321 | 0.268 | -0.497 | 0.849 | 0.361 (inactive) | 0.277 | 0.351
22 | CC(C)=C1C(=O)C(c2ccccc2)=C2CN3C(=O)N(CCc4ccccc4)C(=O)[C@]3(Cc3ccc(F)cc3)[C@H]21 | 0.565 | -0.65 | 0.0547 | -0.247 | -1.09 | 1.3 | 0.134 | -0.0896 (inactive) | 0.841 | 0.0722
23 | CO[C@H]1COC(=O)[C@@H]2CCCN2C(=O)CC=C[C@@H](C)[C@H](OC)COC(=O)CC=C[C@@H]1C | -0.57 | 1.62 | -0.163 | -0.0218 | -0.256 | -0.796 | 0.659 | -1.1 (inactive) | 0.152 | 0.176
24 | C[C@H]1Cc2c(-c3ccccc3)nc3c(c2CO1)CN(CCOc1ccccc1)CC3 | -0.635 | 0.568 | -0.113 | 0.739 | 1.41 | 0.135 | 0.991 | 0.53 (inactive) | 0.307 | -0.0708
25 | C[C@@H]1CC[C@H]2C(=O)O[C@H](COc3ccc(C(C)(C)C)cc3)CN2[C@H]1c1ccc(Br)cc1 | -0.417 | -0.16 | -0.026 | -0.0359 | 0.111 | 0.536 | -0.414 | 0.414 (inactive) | -0.0273 | -0.0296
26 | CCCNC(=O)[C@@H]1c2ccccc2C(=O)N(c2ccc(C)cn2)[C@H]1c1ccc(CO)cc1 | 0.901 | 0.0211 | -0.176 | -0.857 | -1.01 | -0.465 | 1.4 | 0.213 (inactive) | -0.348 | -0.258
27 | CC=CC1=C(CO)[C@H](O)[C@H]2O[C@H]2[C@H]1O | -0.659 | 0.253 | -0.027 | 0.166 | -0.0482 | -0.157 | 0.583 | -0.0975 (inactive) | -0.191 | 0.0881
28 | Cc1cc(C)c(-c2cc([C@H](C)ON=C3[C@H]4CCn5c(=O)n(-c6ccccc6)c(=O)n5[C@H]4[C@H](O)[C@@H]4O[C@H]34)on2)c(C)c1 | -0.437 | 1.55 | 0.0168 | 0.481 | 0.471 | 0.463 | 0.0257 | -0.793 (inactive) | 0.484 | 0.0024
29 | CCOC(=O)CCN1C(=O)[C@H]2[C@H]3[C@H](O)[C@H](O)CC(=NOC[C@@H](O)COCc4ccco4)[C@H]3CC[C@H]2C1=O | -0.528 | -0.0277 | -0.0996 | 0.483 | 0.722 | 0.035 | 0.148 | 0.122 (inactive) | 0.132 | 0.28
30 | COC(=O)c1c(CC[C@@H](CO)NC(=O)N[C@H](Cc2ccccc2)Cn2cc(-c3ccccc3N)nn2)oc(C(C)=O)c1C(=O)OC | 0.718 | 0.799 | 0.241 | 0.465 | 0.269 | 0.939 | 0.71 | -0.52 (inactive) | 0.914 | 0.176
31 | O=C1C[C@@H](O)[C@@H](O)[C@@H]2[C@@H]3C(=O)N(C4CCCCC4)C(=O)[C@@H]3CC[C@H]12 | -0.472 | 0.176 | -0.0638 | 0.593 | 0.698 | 0.0523 | 0.797 | 0.65 (inactive) | -0.22 | -0.511
32 | C=CCC(OC(C)=O)[C@@H]1[C@@H](N(Cc2cc3ccccc3o2)C(=O)Cc2ccc(F)cc2)c2cc(OCCCO)ccc2N1C(=O)Cc1ccc(OC)cc1 (stereo not given in full) | -0.115 | 0.102 | -0.0409 | 0.351 | -0.383 | 0.16 | -0.707 | -2.16 (inactive) | -0.0711 | 0.0373
33 | CN1C(=O)C2C=CC(C(O)c3ccc(Br)cc3)N(N(c3ccccc3)c3ccccc3)C2C1=O (stereo not given) | 0.519 | -0.225 | 0.301 | 0.125 | 1.09 | 0.181 | 0.985 | 0.162 (inactive) | 0.576 | -0.0618
